Measurements as given in ChEMBL document CHEMBL3433997, “St. Jude Leishmania screening dataset” (2016).

The molecules below were run against Solute carrier family 2, facilitated glucose transporter member 1 (Homo sapiens) (UniProt P11166) (assay: ST_JUDE_LEISH: Cytotoxicity at 2uM final concentration against transgenic Leishmania Mexicana promastigotes LmGLUT1 that are glucose transport deficient and complemented with the human glucose transporter GLUT1. Activity is measured by DNA content using SYBR green in vitro).
Solute carrier family 2, facilitated glucose transporter member 1 (Homo sapiens), sequence (P11166 whole entry): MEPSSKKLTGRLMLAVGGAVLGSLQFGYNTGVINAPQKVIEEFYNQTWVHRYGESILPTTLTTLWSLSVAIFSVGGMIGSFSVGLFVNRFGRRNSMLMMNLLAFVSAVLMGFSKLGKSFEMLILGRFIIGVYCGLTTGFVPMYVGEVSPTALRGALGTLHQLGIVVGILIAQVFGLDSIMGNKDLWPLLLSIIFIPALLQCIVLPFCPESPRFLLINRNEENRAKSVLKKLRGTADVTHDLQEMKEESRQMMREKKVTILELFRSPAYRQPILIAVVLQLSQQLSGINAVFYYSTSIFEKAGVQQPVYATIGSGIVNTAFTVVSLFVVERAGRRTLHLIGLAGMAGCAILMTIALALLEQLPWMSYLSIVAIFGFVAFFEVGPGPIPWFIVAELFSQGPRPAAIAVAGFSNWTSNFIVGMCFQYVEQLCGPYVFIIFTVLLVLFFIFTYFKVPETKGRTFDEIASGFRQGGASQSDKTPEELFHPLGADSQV
Assay type: functional

**Q.** With O=C(CCC1CCCCC1=O)c1ccccc1 (stereo not given) as the molecule, how does the inhibition read?
**A.** 3.73%

**Q.** Which inhibition does the source give for Cc1cc(C)c(-c2n[nH]c3c2C(c2cccc(Cl)c2)N(Cc2ccco2)C3=O)c(O)c1 (stereo not given) here?
**A.** 1.7%

**Q.** How did the inhibition turn out when O=[N+]([O-])c1cc2c(cc1C=NNc1nc(=Nc3ccccc3)[nH]c(=Nc3ccccc3)[nH]1)OCO2 was run?
**A.** 1.53%

**Q.** Which inhibition does the source give for O=C(Nc1cccc(CN2CCCN(Cc3ccc4c(c3)OCO4)CC2)c1)c1ccc2ccccc2c1 here?
**A.** 1.49%

**Q.** Which inhibition does the source give for COc1ccc(C(=O)O)cc1OCc1ccccc1 here?
**A.** 0.41%

**Q.** Which inhibition does the source give for C=CC[C@H](C[C@H](O)[C@H](Cc1ccccc1)NC(=O)c1nn(-c2ccccc2)nc1C)C(=O)NC1CCCCC1 here?
**A.** 2.06%

**Q.** For CC1CCN(C(=O)C(Cc2c[nH]c3ccccc23)NS(=O)(=O)c2ccc(Cl)cc2)CC1 (stereo not given), which inhibition is on record?
**A.** 0.31%

**Q.** Which inhibition does the source give for O=C(Nc1ccc(F)c(Cl)c1)NC1CCN(c2ccnc3cc(Cl)ccc23)C1 (stereo not given) here?
**A.** 6.4%

**Q.** Which inhibition does the source give for Cc1cccc2nc(-c3cccc(-c4cccc(CNCCN5CCNCC5)c4)c3)[nH]c12 here?
**A.** 0.34%

**Q.** With CCOC(=O)c1cccc(NC(=O)Nc2cccc(-c3ncc(OCCCN)c4c3nc(-c3nonc3N)n4CC)c2)c1 as the molecule, how does the inhibition read?
**A.** 2.41%

**Q.** With COC(=O)c1ccc2nc(-c3ccc(C(=O)NCc4ccc(Cl)c(Cl)c4)cc3)[nH]c2c1 as the molecule, how does the inhibition read?
**A.** 3.81%

**Q.** For O=[N+]([O-])c1cccc(-n2nc(NCc3ccc(Cl)cc3)nc2-c2ccc(F)c(C(F)(F)F)c2)c1, which inhibition is on record?
**A.** 1.19%

**Q.** Nc1nc(N)c2cc(Cc3ccccc3Cl)cnc2n1 was tested. Which inhibition did it give?
**A.** -0.18%

**Q.** Which inhibition does the source give for CN(C)CCCOC(=O)c1cc2cc(-c3ccccc3)ccc2n1S(=O)(=O)Cc1ccccc1 here?
**A.** 5.88%

**Q.** How did the inhibition turn out when CCOC(=O)C(=O)N1c2ccc(OCC)cc2-c2c(ssc2=S)C1(C)C was run?
**A.** -0.01%

**Q.** Which inhibition does the source give for CC(C)[C@H]1CC[C@H](C)C[C@@H]1OC(=O)N[C@@H](Cc1ccc(O)cc1)C(=O)NC1CCN(Cc2ccc(OCCCN(C)C)cc2)C1 (stereo not given in full) here?
**A.** 5.09%

**Q.** How did the inhibition turn out when CNCc1cccc(-c2ccc3ccnc(N)c3c2)c1 was run?
**A.** 7.92%

**Q.** Which inhibition does the source give for CCN1CCC(N(Cc2ccc(-c3ccc(C(F)(F)F)cc3)cc2)C(=O)Cn2c(SCc3ccc(F)cc3)nc(=O)c3c2CCC3)CC1 here?
**A.** -0.04%

**Q.** For Cc1cc(N[C@@H](Cc2ccccc2)C(=O)Nc2ccccc2)nc(NCC2CCCCC2)n1, which inhibition is on record?
**A.** 12.8%

**Q.** How did the inhibition turn out when Nc1nccc2ccc(-c3ccsc3)cc12 was run?
**A.** 5.2%

**Q.** With C[C@H](NC(=O)c1c(CN2CCN(C(=O)C(C)(C)C)CC2)c(-c2cccs2)nc2ccccc12)C1CCCCC1 as the molecule, how does the inhibition read?
**A.** 6.07%

**Q.** For Cc1cnc(NCC2CCCCC2)nc1NCC(=O)Nc1ccccc1, which inhibition is on record?
**A.** 4.2%

**Q.** With CN1CCc2ccc(NC(=O)Nc3ccc(Cl)c(Cl)c3)cc2C1 as the molecule, how does the inhibition read?
**A.** 4.69%

**Q.** With Cc1ccc(C(CC(=O)Nc2nccs2)c2ccc(OC(C)C)cc2)cc1 (stereo not given) as the molecule, how does the inhibition read?
**A.** -1.83%

**Q.** With Cn1c(NC(=O)CCCCCNC(=O)c2ccc(O)c(-c3ccc(Cl)c(Cl)c3)c2)nc2ccccc21 as the molecule, how does the inhibition read?
**A.** 1.81%

**Q.** CCN(CC)CCCC(C)N=c1cc(C=Cc2ccc([N+](=O)[O-])cc2)[nH]c2ccc(OC)cc12 (stereo not given) was tested. Which inhibition did it give?
**A.** 2.45%

**Q.** Which inhibition does the source give for O=C(NC1CCCCC1)N(Cc1cccc(-c2cccc(CNC3CCCC3)c2)c1)C1CCN(Cc2ccccc2)CC1 here?
**A.** 8.95%

**Q.** How did the inhibition turn out when CNCCNCc1cccc(-c2cccc(-c3nc4cc(C(F)(F)F)ccc4[nH]3)c2)c1 was run?
**A.** 2.15%

**Q.** COc1ccc2[nH]c(C)cc(=NN=Cc3ccccc3F)c2c1 was tested. Which inhibition did it give?
**A.** -0.29%

**Q.** Which inhibition does the source give for CCN(CCCN1CCCCC1)c1cc(C)nc(Nc2cc(F)cc(F)c2)n1 here?
**A.** 5.16%

**Q.** CNC(=O)c1cc(S(=O)(=O)N2CCN(c3ccccn3)CC2)c(C)s1 was tested. Which inhibition did it give?
**A.** -1.34%

**Q.** Which inhibition does the source give for COc1ccc2nc(N)nc(C)c2c1 here?
**A.** 4.18%

**Q.** CCCC1N=C(N)N=C(N)N1c1ccc(Cl)cc1 (stereo not given) was tested. Which inhibition did it give?
**A.** 2%

**Q.** For O=C(c1cccc(COc2ccc3c(c2)CCN(C2CCCC2)CC3)c1)N1CCN(c2ccncc2)CC1, which inhibition is on record?
**A.** 8.85%

**Q.** Which inhibition does the source give for CN1CCCC1CCNc1ncc2c(-c3ccc(NC(=O)Nc4cc(C(F)(F)F)ccc4F)cc3)nn(C)c2n1 (stereo not given) here?
**A.** 3.33%

**Q.** For CC(C)N1CCC(N(Cc2ccc(-c3ccc(C(F)(F)F)cc3)cc2)C(=O)Cn2c(SCc3cccc(F)c3F)cc(=O)c3ccccc32)CC1, which inhibition is on record?
**A.** -0.18%

**Q.** Which inhibition does the source give for Cc1noc(C)c1-c1ccc2c(Nc3cccc4c3-c3ccccc3C4=O)c(C(=O)NCc3ccccc3I)cnc2c1 here?
**A.** 3.15%

**Q.** COc1cc2c(cc1OCCN1CCC(N)CC1)N(C(=O)/C=C/c1ccccc1Cl)CC2 was tested. Which inhibition did it give?
**A.** 11.3%

**Q.** N#Cc1cccc(C(=O)Nc2ccc(-c3cccc(CN4CCC(O)CC4)c3)cc2)c1 was tested. Which inhibition did it give?
**A.** 0.21%

**Q.** Cc1cc(F)ccc1Oc1nc(Nc2ccc(N3CCOCC3)c(F)c2)nc2c1S(=O)(=O)CCC2 was tested. Which inhibition did it give?
**A.** 6.48%

Each molecule was assayed against Hexose transporter 1 (Plasmodium falciparum) (UniProt O97467) (assay: ST_JUDE_LEISH: Cytotoxicity at 2uM final concentration against transgenic Leishmania Mexicana promastigotes LmPfHT that are glucose transport deficient and complemented with the Plasmodium falciparum hexose transporter. Activity is measured by DNA content using SYBR green in vitro).
Assay type: functional

**Q.** For O=C(CCC1CCCCC1=O)c1ccccc1 (stereo not given), which inhibition is on record?
**A.** 2.15%

**Q.** Cc1cc(C)c(-c2n[nH]c3c2C(c2cccc(Cl)c2)N(Cc2ccco2)C3=O)c(O)c1 (stereo not given) was tested. Which inhibition did it give?
**A.** 5.35%

**Q.** O=[N+]([O-])c1cc2c(cc1C=NNc1nc(=Nc3ccccc3)[nH]c(=Nc3ccccc3)[nH]1)OCO2 was tested. Which inhibition did it give?
**A.** 1.47%

**Q.** Which inhibition does the source give for O=C(Nc1cccc(CN2CCCN(Cc3ccc4c(c3)OCO4)CC2)c1)c1ccc2ccccc2c1 here?
**A.** 1.31%

**Q.** Which inhibition does the source give for COc1ccc(C(=O)O)cc1OCc1ccccc1 here?
**A.** -0.29%

**Q.** Which inhibition does the source give for C=CC[C@H](C[C@H](O)[C@H](Cc1ccccc1)NC(=O)c1nn(-c2ccccc2)nc1C)C(=O)NC1CCCCC1 here?
**A.** 2.34%

**Q.** For CC1CCN(C(=O)C(Cc2c[nH]c3ccccc23)NS(=O)(=O)c2ccc(Cl)cc2)CC1 (stereo not given), which inhibition is on record?
**A.** 1.31%

**Q.** How did the inhibition turn out when O=C(Nc1ccc(F)c(Cl)c1)NC1CCN(c2ccnc3cc(Cl)ccc23)C1 (stereo not given) was run?
**A.** 6.38%

**Q.** Which inhibition does the source give for Cc1cccc2nc(-c3cccc(-c4cccc(CNCCN5CCNCC5)c4)c3)[nH]c12 here?
**A.** -3.8%

**Q.** How did the inhibition turn out when CCOC(=O)c1cccc(NC(=O)Nc2cccc(-c3ncc(OCCCN)c4c3nc(-c3nonc3N)n4CC)c2)c1 was run?
**A.** 3.25%

**Q.** Which inhibition does the source give for COC(=O)c1ccc2nc(-c3ccc(C(=O)NCc4ccc(Cl)c(Cl)c4)cc3)[nH]c2c1 here?
**A.** 3.6%

**Q.** With O=[N+]([O-])c1cccc(-n2nc(NCc3ccc(Cl)cc3)nc2-c2ccc(F)c(C(F)(F)F)c2)c1 as the molecule, how does the inhibition read?
**A.** 2.33%

**Q.** For Nc1nc(N)c2cc(Cc3ccccc3Cl)cnc2n1, which inhibition is on record?
**A.** 2.28%

**Q.** With CN(C)CCCOC(=O)c1cc2cc(-c3ccccc3)ccc2n1S(=O)(=O)Cc1ccccc1 as the molecule, how does the inhibition read?
**A.** 10.6%

**Q.** How did the inhibition turn out when CCOC(=O)C(=O)N1c2ccc(OCC)cc2-c2c(ssc2=S)C1(C)C was run?
**A.** 0.3%

**Q.** For CC(C)[C@H]1CC[C@H](C)C[C@@H]1OC(=O)N[C@@H](Cc1ccc(O)cc1)C(=O)NC1CCN(Cc2ccc(OCCCN(C)C)cc2)C1 (stereo not given in full), which inhibition is on record?
**A.** 3.96%

**Q.** CNCc1cccc(-c2ccc3ccnc(N)c3c2)c1 was tested. Which inhibition did it give?
**A.** 10.7%

**Q.** Which inhibition does the source give for CCN1CCC(N(Cc2ccc(-c3ccc(C(F)(F)F)cc3)cc2)C(=O)Cn2c(SCc3ccc(F)cc3)nc(=O)c3c2CCC3)CC1 here?
**A.** -0.63%

**Q.** How did the inhibition turn out when Cc1cc(N[C@@H](Cc2ccccc2)C(=O)Nc2ccccc2)nc(NCC2CCCCC2)n1 was run?
**A.** 11.3%

**Q.** Which inhibition does the source give for Nc1nccc2ccc(-c3ccsc3)cc12 here?
**A.** 3.92%

**Q.** With C[C@H](NC(=O)c1c(CN2CCN(C(=O)C(C)(C)C)CC2)c(-c2cccs2)nc2ccccc12)C1CCCCC1 as the molecule, how does the inhibition read?
**A.** 5.13%

**Q.** How did the inhibition turn out when Cc1cnc(NCC2CCCCC2)nc1NCC(=O)Nc1ccccc1 was run?
**A.** 4.34%

**Q.** CN1CCc2ccc(NC(=O)Nc3ccc(Cl)c(Cl)c3)cc2C1 was tested. Which inhibition did it give?
**A.** 3.67%

**Q.** For Cc1ccc(C(CC(=O)Nc2nccs2)c2ccc(OC(C)C)cc2)cc1 (stereo not given), which inhibition is on record?
**A.** 0.63%

**Q.** Cn1c(NC(=O)CCCCCNC(=O)c2ccc(O)c(-c3ccc(Cl)c(Cl)c3)c2)nc2ccccc21 was tested. Which inhibition did it give?
**A.** 1.73%

**Q.** How did the inhibition turn out when CCN(CC)CCCC(C)N=c1cc(C=Cc2ccc([N+](=O)[O-])cc2)[nH]c2ccc(OC)cc12 (stereo not given) was run?
**A.** 5.16%

**Q.** O=C(NC1CCCCC1)N(Cc1cccc(-c2cccc(CNC3CCCC3)c2)c1)C1CCN(Cc2ccccc2)CC1 was tested. Which inhibition did it give?
**A.** 6.23%

**Q.** With CNCCNCc1cccc(-c2cccc(-c3nc4cc(C(F)(F)F)ccc4[nH]3)c2)c1 as the molecule, how does the inhibition read?
**A.** 1.32%

**Q.** For COc1ccc2[nH]c(C)cc(=NN=Cc3ccccc3F)c2c1, which inhibition is on record?
**A.** 2.87%

**Q.** Which inhibition does the source give for CCN(CCCN1CCCCC1)c1cc(C)nc(Nc2cc(F)cc(F)c2)n1 here?
**A.** 4.98%

**Q.** How did the inhibition turn out when CNC(=O)c1cc(S(=O)(=O)N2CCN(c3ccccn3)CC2)c(C)s1 was run?
**A.** -1.2%

**Q.** With COc1ccc2nc(N)nc(C)c2c1 as the molecule, how does the inhibition read?
**A.** 2.86%

**Q.** For CCCC1N=C(N)N=C(N)N1c1ccc(Cl)cc1 (stereo not given), which inhibition is on record?
**A.** 2.02%

**Q.** For O=C(c1cccc(COc2ccc3c(c2)CCN(C2CCCC2)CC3)c1)N1CCN(c2ccncc2)CC1, which inhibition is on record?
**A.** 5.59%

**Q.** For CN1CCCC1CCNc1ncc2c(-c3ccc(NC(=O)Nc4cc(C(F)(F)F)ccc4F)cc3)nn(C)c2n1 (stereo not given), which inhibition is on record?
**A.** 1.92%

**Q.** For CC(C)N1CCC(N(Cc2ccc(-c3ccc(C(F)(F)F)cc3)cc2)C(=O)Cn2c(SCc3cccc(F)c3F)cc(=O)c3ccccc32)CC1, which inhibition is on record?
**A.** 1.73%

**Q.** Cc1noc(C)c1-c1ccc2c(Nc3cccc4c3-c3ccccc3C4=O)c(C(=O)NCc3ccccc3I)cnc2c1 was tested. Which inhibition did it give?
**A.** 2.33%

**Q.** How did the inhibition turn out when COc1cc2c(cc1OCCN1CCC(N)CC1)N(C(=O)/C=C/c1ccccc1Cl)CC2 was run?
**A.** 10.8%

**Q.** With N#Cc1cccc(C(=O)Nc2ccc(-c3cccc(CN4CCC(O)CC4)c3)cc2)c1 as the molecule, how does the inhibition read?
**A.** 0.35%

**Q.** For Cc1cc(F)ccc1Oc1nc(Nc2ccc(N3CCOCC3)c(F)c2)nc2c1S(=O)(=O)CCC2, which inhibition is on record?
**A.** 7.33%
